# Assay results published in PubChem BioAssay (NCI).
# About 83,000 compounds went through this panel and 20% of them were active in at least one assay; those are over-represented in the sample as a whole.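 For each line, cells grew in 96-well plates with the test compound present at a single concentration for 48 hours.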 Values without a mark were called inactive. Calls of active or inactive are those of the source.
# System: OVCAR-3 ovarian
# Assay: NCI-60 one-dose screen, 48 h (100 = growth as untreated, 0 = no growth, -100 = all killed)
# Details: 10 µM unless noted
# Procedure: Growth inhibition of the OVCAR-3 human tumor cell line is measured as a screen for anti-cancer activity. Cells are grown in 96 well plates and exposed to the test compound for 48 hours. Compounds are tested at a single concentration, which is 10^-5 M for most compounds. The reported endpoint is percent growth (GI% or GIPRCNT), where numbers from 0 - 100% represent growth inhibition, and numbers from -100% - 0 represent cell death. For example, a value of 40 represents 60% growth inhibition. A value of 0 means no net growth occurred over the course of the experiment. A value of -40 indicates 40% of cells at the beginning of the experiment died by the end of the experiment. A value of -100 means all cells are dead at the end of the experiment.
# NCI-60 Human Tumor Cell Lines Screen was performed using the standard one-dose NCI protocol, which is described in more detail at https://dtp.cancer.gov/discovery_development/nci-60/default.htm.
# Compounds with GIPRCNT values below 10 were considered active. Activity score was based on GIPRCNT using the following formula: […]
# Score is 0 for GIPRCNT values of 100 or above, 50 for GIPRCNT values of 0, and 100 for GIPRCNT values of -100.
row,SMILES,growth
1,NC1[C@H]2CN(c3cnc(C(=O)Nc4cc(F)cc5cccnc45)cn3)C[C@@H]12 (stereo not given in full),2.08% (active)
2,O=C(CSc1nc2ccccc2c(=O)n1CCc1ccccc1)Nc1ccc(S(=O)(=O)Nc2ccc(Cl)nn2)cc1,98.8%
3,CN1CCN(c2ccc(Nc3nc(NCCCNS(=O)(=O)c4ccc(F)cc4)c4sccc4n3)cc2)CC1,97.4%
4,C[C@]12CC[C@H]3[C@@H](CC=C4C[C@@H](O)CC[C@@]43C)[C@@H]1CC[C@@H]2[C@](C)(O)CCc1cccnc1,65.7%
5,CC(=O)C1=C(C)NC(NNc2ccccc2)=NC1c1ccc([N+](=O)[O-])cc1 (stereo not given),99.7%
6,CC1=C(SCC(=O)OCCCCCC(C)C)C(=O)c2ccccc2C1=O,74%
7,N#Cc1c(-c2cccs2)cc(-c2cnccn2)nc1SCC(=O)N/N=C/c1ccncc1,117%
8,COc1ccc2[nH]cc(/C=N/Nc3ccnc4cc(Cl)ccc34)c2c1,-82.1% (active)
9,C=C1CCc2nc(SCC(=O)O)ccc2N1,117%
10,COc1ccc(/C=N/NC(=O)CSc2nc(-c3cnccn3)cc(-c3cccs3)c2C#N)cc1,90.6%
11,CCN(CC)S(=O)(=O)c1ccc(-c2nc(C(Cl)Cl)nc3cc(-c4ccc(F)cc4)nn23)cc1,16.8%
12,COc1cccc2c1[C@H](OC)[C@]13O[C@@]1(C2=O)[C@H](O)[C@H](C)[C@@](O)(C(=O)[C@@H]1O[C@H]1C)[C@@H]3O,-34.6% (active)
13,O=C(/C=C/c1cccc(F)c1)c1cccc(OCCCOc2cccc(C(=O)/C=C/c3cccc(F)c3)c2)c1,74.9%
14,COc1ccc2c(c1)c(-c1nnc(N)nc1-c1c[nH]c3ccc(F)cc13)cn2C,3.98% (active)
15,Cc1cc2nc(C(Cl)Cl)nc(-c3ccc(S(=O)(=O)N(C)C)cc3)n2n1,78.4%
16,C#CCn1cc(/C=N/Nc2nc(-c3ccc(Br)cc3)cs2)c2ccccc21,108%
17,Cc1[nH]c(C(=O)Nc2ccc(C(=O)NCC3CCNCC3)cc2OC(C)C)c(Cl)c1Cl,85.6%
18,CC1=C(C)C(=O)C(Nc2cccc(C(F)(F)F)c2)=C(Br)C1=O,103%
19,Cc1ccc(NC(=O)Nc2nc3ccc([N+](=O)[O-])cc3s2)cc1,-0.465% (active)
20,CC1(C)CC[C@]2(C(=O)NCCCCCCN(CCCN)CCCN)CC[C@]3(C)C(=CC[C@@H]4[C@@]5(C)CC[C@H](O)C(C)(C)[C@@H]5CC[C@]43C)[C@@H]2C1,106%

row,SMILES,growth
1,CCCC/C(=C\c1ccc(O)c(O)c1)C(=O)NC(Cc1ccccc1)C(=O)C(=O)NCCc1ccc(OC)cc1 (stereo not given),93.7%
2,COc1cc(NC(=O)Nc2cccc(-c3cc(=O)c4c(OC)c(OC)c(OC)cc4o3)c2)cc(OC)c1OC,40.1%
3,Cc1ccc(/C(N)=N/C(N)=N/c2nc3ccccc3s2)cc1,106%
4,COC(=O)c1ccc(NC2=C(Cl)C(=O)c3nc(C)ccc3C2=O)cc1,63.6%
5,COC(=O)c1ccc(NC2=C(Cl)C(=O)C(C)=C(C)C2=O)cc1,30.1%
6,CCOC(=O)c1cccc(NC2=C(Cl)C(=O)C(C)=C(C)C2=O)c1,99.8%
7,O=C(CSc1nnc(-c2cccs2)n1-c1ccccc1)Nc1ccccc1F,86.9%
8,Cc1ccc(NC2=C(Cl)C(=O)c3nc(C)ccc3C2=O)c(C)c1,-98.6% (active)
9,O=C(/C=C/c1cccc(Br)c1)c1cccc(OCCCCOc2cccc(C(=O)/C=C/c3cccc(Br)c3)c2)c1,105%
10,O=C(Nc1cccc(Cl)c1)Nc1nc2cc([N+](=O)[O-])ccc2o1,-0.896% (active)
11,CN1CCN(c2ccc(Nc3nc(NCCCNS(=O)(=O)c4cccc5ccccc45)c4sccc4n3)cc2)CC1,-62.7% (active)
12,O=C1CSC(c2cn(-c3ccccc3)nc2-c2ccc(Cl)cc2)N1c1ccccc1 (stereo not given),124%
13,Clc1ccc2[nH]cc(-c3cncn3CCc3ccc4c(c3)OCO4)c2c1,67.6%
14,CCOC(=O)c1c(NC(=O)c2ccc(C(F)(F)F)cc2)sc2c(CN3CCN(C)CC3)c(O)ccc12,-68.9% (active)
15,CC(C)NC(=O)c1cc(-c2ccc(NC(=O)Nc3ccc(F)cc3)cc2)nc2cccnc12,115%
16,CCCNNC(=O)c1ccc(-c2ccc(NC(=O)CCCCCCC(=O)N[C@H](C(=O)N3C[C@H](O)C[C@H]3C(=O)N[C@@H](C)c3ccc(-c4scnc4C)cc3)C(C)(C)C)cc2)cc1,30.2%
17,Cc1ccc2c(n1)C(=O)C(Cl)=C(Nc1ccc(C#N)cc1)C2=O,4.24% (active)
18,Cc1ccc2c(n1)C(=O)C(Cl)=C(Nc1ccc(C(C)C)cc1)C2=O,-55.7% (active)
19,Cn1ncc2ncc(-c3ccc4ncc(C#N)c(N5CCc6cc(F)c(Cl)cc65)c4c3)cc21,29.8%
20,CC1=C(C)C(=O)C(Nc2ccc3c(c2)OCO3)=C(Br)C1=O,104%
